Screens (PubChem BioAssay)
SRC1 TRFRET art: counter-screen for PPARgamma SRC-1 recruitment agonists: TR-FRET artefact | TR-FRET detection artefact counter-screen, emission ratio; hits give high values | TR-FRET ratio at 8 µM | 99,000 compounds, 0.34% hits | AID 1051; in the data active = TR-FRET ratio above about 2300
SRC2 TRFRET art: counter-screen for PPARgamma SRC-2 recruitment agonists: TR-FRET artefact; hits give high values; TR-FRET ratio at 8 µM; 200,000 compounds, 0.4% hits; AID 1049
PPARg SRC3 recr: agonists of human PPARgamma SRC-3 coactivator recruitment | P37231 | biochemical PPARgamma/SRC-3 coactivator recruitment assay | activation, % at 8 µM | 200,000 compounds, 0.26% hits; in the data active = activation above about 23%;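 also: 0% = DMSO and 100% = reference agonist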
SRC3 TRFRET art: TR-FRET artefact, counter-screen to PPARgamma/SRC-3 agonist assay. PPARgamma/SRC-3 format; hits give high values. TR-FRET ratio at 8 µM. 99,000 compounds, 0.39% hits. AID 1048
PPARg SRC2 recr: PPARgamma-driven SRC-2 recruitment agonism | P37231 | PPARgamma LBD-SRC-2 recruitment, biochemical | activation, % at 8 µM | 200,000 compounds, 0.34% hits | AID 1032; in the data active = activation above about 22%;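 also: 0% = vehicle and 100% = reference agonist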
PPARg SRC-1 ag: agonists of human PPARgamma SRC-1 coactivator recruitment. P37231. PPARgamma-SRC-1 coactivator recruitment biochemical assay. activation, % at 8 µM. 200,000 compounds, 0.41% hits. AID 631; in the data active = activation above about 19%;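 also: 0% = DMSO and 100% = reference agonist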
PPARg SRC2 conf: human PPARgamma SRC-2 recruitment agonism, confirmation. shares compounds with PPARg SRC3 recr. biochemical SRC-2 recruitment by PPARgamma. activation, % at 8 µM. 790 compounds, 52% hits. AID 1297; in the data active = activation above about 22%;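 also: 0% = vehicle alone and 100% = reference agonist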
PPARg SRC1 conf: confirmation of agonists of SRC-1 recruitment by human PPARgamma; shares compounds with PPARg SRC3 recr; PPARgamma–SRC-1 coactivator recruitment biochemical assay; activation, % at 8 µM; 790 compounds, 43% hits; AID 1300; in the data active = activation above about 20%;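 also: 0% = vehicle wells and 100% = reference agonist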
PPARg SRC3 conf: confirmation of agonists of SRC-3 recruitment by human PPARgamma; 790 compounds, 29% hits; AID 1301; biochemical PPARgamma-SRC-3 coactivator recruitment, agonist mode; shares compounds with PPARg SRC3 recr; activation, % at 8 µM; in the data active = activation above about 24%;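 also: 0% = vehicle wells and 100% = reference agonist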
* = called active by the depositor; · = not tested or not shown. Only some compounds are listed: those with a hit (about 0.84% of all), similar ones and a draw of the others. Rule as the data show it, unless noted: active = TR-FRET ratio above about 2000; inactive = the rest.

SMILES	SRC1 TRFRET art	SRC2 TRFRET art	PPARg SRC3 recr	SRC3 TRFRET art	PPARg SRC2 recr	PPARg SRC-1 ag	PPARg SRC2 conf	PPARg SRC1 conf	PPARg SRC3 conf
CCCCc1cc(=O)oc2cc(C)cc(O)c12	·	1941	17	·	14	7	·	·	·
NS(=O)(=O)c1ccc(CNC(=O)c2cc(-c3ccccn3)nc3ccc(Cl)cc23)cc1	3155*	2879*	54*	3729*	64*	63*	33*	27*	18
CCCCN(CC)C(=O)CSc1cc(=O)n(C)c2ccccc12	·	2446*	74*	·	51*	55*	32*	20*	21
COC(=O)c1cc2c(-c3ccccc3)c(C)c3ccccn3c-2c1C(=O)OC	·	1968	29*	·	16	17	8	14	4
Cc1ccc(C)c(OCC(=O)Nc2cc(C(=O)O)cc(C(=O)O)c2)c1	1746	1492	2	1686	-13	7	·	·	·
O=C(NCC1CCCO1)c1nc2c(nnn2Cc2ccccc2Cl)c(=O)[nH]1 (stereo not drawn)	·	1552	6	·	14	4	·	·	·
O=C(CSc1ncnc2c1oc1ccccc12)NCc1ccc(F)cc1	·	3344*	63*	·	71*	58*	48*	34*	29*
Cc1cccc(-n2c(-c3ccco3)n[nH]c2=S)c1	2623*	2124*	23*	2283*	28*	25*	35*	25*	26*
Cn1c(=O)cc(SCC(=O)NCC2CCCO2)c2ccccc21 (stereo not drawn)	·	2686*	78*	·	49*	45*	35*	23*	22
CCCC(=O)Nc1c2c(nc3ccccc13)N(c1ccccc1)CC2	2803*	3204*	46*	2855*	61*	46*	41*	25*	26*
CCOC(=O)CS(=O)(=O)c1ccccc1	·	1540	4	·	0	1	·	·	·
Cn1c(=O)c(C(=O)COC(=O)c2cc(-c3ccco3)nc3ccccc23)c(N)n(Cc2ccccc2)c1=O	1859	1730	2	1697	6	10	·	·	·
C=CCSC1=Nc2sccc2C2=NC(=O)CN12	·	1562	11	·	23*	13	9	8	7
S=c1nc(-c2cc(Cl)ccc2Cl)[nH][nH]1	2654*	2272*	15	2092*	27*	20	24*	19	17
Cc1onc(-c2ccccc2Cl)c1C(=O)Nc1nnc(-c2ccc(F)cc2)s1	·	1917	32*	·	22*	17	17	10	11
CCCCCCCCC(=O)N/N=C/c1cccc(Br)c1	·	1664	-2	·	5	7	·	·	·
CN(Cc1ccccc1)C(=O)CSc1cc(=O)n(C)c2ccccc12	3203*	2656*	31*	2514*	17	46*	32*	22*	24*
CC(=O)CSc1ccc(-c2nc3cc(C)c(C)cc3[nH]2)cn1	1783	1502	0	1677	0	-2	·	·	·
COc1ccc(N(C(=O)c2ccco2)S(=O)(=O)c2ccccc2)cc1	·	1342	0	·	5	1	·	·	·
Cc1cc2ccccc2n1CCNC(=O)c1ccc(S(=O)(=O)N2CCCCC2)cc1	·	3753*	44*	·	26*	24*	93*	80*	70*
CCn1c(=O)cc(SCC(=O)Nc2cccc(C)n2)c2ccccc21	3815*	3523*	38*	3307*	37*	58*	48*	32*	34*
CSc1nsc(/C=C/Nc2ccc(C)c(C)c2)c1C#N	2059	1780	7	1799	2	4	·	·	·
CC(C)N(C(=O)CSc1nn2c(=O)c(C(C)(C)C)nnc2s1)c1ccccc1	·	1419	0	·	-6	0	·	·	·
O/N=C(\Cc1cscn1)c1ccc(O)cc1O	·	1502	4	·	4	2	·	·	·
COc1ccc(C(=O)NCCSc2ccccc2)cc1	1905	1445	4	1629	11	6	·	·	·
SMILES	SRC1 TRFRET art	SRC2 TRFRET art	PPARg SRC3 recr	SRC3 TRFRET art	PPARg SRC2 recr	PPARg SRC-1 ag	PPARg SRC2 conf	PPARg SRC1 conf	PPARg SRC3 conf
COc1cc(C(=O)NCc2ccc3c(c2)OCO3)ccc1OCc1c(C)noc1C	·	1774	20	·	25*	5	-1	0	-2
O=C(C1=C(O)C(=O)N(CCCN2CCOCC2)C1c1ccccn1)c1cc2ccccc2o1 (stereo not drawn)	·	1804	35*	·	25*	21*	17	12	9
O=C1C=C(c2cccs2)CC(c2cccs2)C1n1cnc([N+](=O)[O-])c1 (stereo not drawn)	·	1790	26*	·	20	12	18	20*	12
CCOC(=O)c1sc(C)c2c1NC1(CCCCC1)NC2=O	·	1524	2	·	2	3	·	·	·
CCN1CCN(c2nc(N)c([N+](=O)[O-])c(Nc3ccc(C)c(C)c3)n2)CC1	1670	1662	-2	1521	1	0	·	·	·
Cc1ccc(NC(=O)/C(=C/c2cccc([N+](=O)[O-])c2)NC(=O)C2CCCCC2)c(C)c1	·	1516	5	·	-1	-5	·	·	·
Cc1nc2ccccc2nc1OCC(=O)Nc1ccccc1	1801	1603	5	1513	8	9	·	·	·
CS(=O)(=O)N1CCN(c2nc(-c3ccccc3)cs2)CC1	·	1400	5	·	-1	4	·	·	·
Cc1c2cc(O)c(=O)cc-2oc2cc(O)c(O)cc12	·	1651	27*	·	16	6	7	7	6
O=C(CSc1nc2scc(-c3ccco3)c2c(=O)n1-c1ccccc1)N1CCOCC1	·	2021*	37*	·	35*	23*	26*	21*	19
COc1ccc(-n2c(-c3ccco3)n[nH]c2=S)cc1	·	1858	21	·	14	22*	20	11	13
O=C(NCCN1CCCC1)c1cccc(Cl)c1	1698	1388	-4	1462	1	-1	·	·	·
COc1ccccc1CNc1nc(-c2cc(C)n(C)c2C)cs1	1757	1668	6	1760	16	7	·	·	·
Cc1ccc2nc(NC(=O)CSc3ncnc4c3oc3ccccc34)sc2c1	·	1748	14	·	10	30*	33*	22*	19
Cc1ccc(C)c(/C=N/n2cc(-c3ccccc3)[nH]c2=S)c1	1705	1728	3	1480	5	-3	·	·	·
N#CC(=C=[N-])C1=C(C#N)C(c2ccccc2F)C([n+]2ccccc2)C(O)(C2CC2)N1 (stereo not drawn)	·	3792*	71*	·	75*	32*	12	9	10
COC(=O)c1ccccc1NC(=O)c1cn(-c2ccc(C)c(C)c2)c(=O)c2ccccc12	1931	1685	9	1579	3	1	·	·	·
Cc1ccc(-c2ccc(C3C(C#N)=C(N)Oc4n[nH]c(C)c43)o2)cc1 (stereo not drawn)	·	1479	14	·	-8	-1	·	·	·
COc1ccccc1-c1n[nH]c(=S)n1-c1ccccc1	·	2941*	84*	·	63*	62*	57*	39*	39*
